Screening data as filed in PubChem.
Compounds with a hit are over-represented: about 3.8% of the library has one in this group of screens.
IDH1 R132H inh – qHTS for Inhibitors of mutant isocitrate dehydrogenase 1 (IDH1): qHTS. Isocitrate dehydrogenase [NADP] cytoplasmic (Homo sapiens), O75874. IDH1-R132H enzyme, NADPH consumption, diaphorase/resazurin fluorescence. Potency, µM (titrated, usually from 76.6 µM), inactives show at the highest dose activity change, negative = inhibition, most hits filed as inhibitors. 0.093% of 390,000 active; further: on the % scale 0 is the no-effect control and ±100 the full control effect; nearly all actives have a fitted effect of over 65% in size
Target sequence (O75874 whole entry R132H, stated change not applied): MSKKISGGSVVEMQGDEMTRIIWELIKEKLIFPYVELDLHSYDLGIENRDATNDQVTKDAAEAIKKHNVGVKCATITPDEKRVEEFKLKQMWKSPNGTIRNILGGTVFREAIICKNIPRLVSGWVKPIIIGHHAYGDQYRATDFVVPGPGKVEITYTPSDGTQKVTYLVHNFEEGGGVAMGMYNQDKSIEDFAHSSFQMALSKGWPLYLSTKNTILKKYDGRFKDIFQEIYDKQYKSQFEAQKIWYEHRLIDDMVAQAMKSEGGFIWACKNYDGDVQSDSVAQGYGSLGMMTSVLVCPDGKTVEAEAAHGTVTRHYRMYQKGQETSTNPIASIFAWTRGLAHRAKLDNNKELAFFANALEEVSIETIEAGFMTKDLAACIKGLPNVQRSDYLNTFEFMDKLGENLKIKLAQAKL
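IDH1-R132H (0.5 ug/mL dispensed) in pH 7.5 Tris buffer was preincubated 30 min with compound, then given a substrate mix of 0.016 mM NADPH and 2 mM alpha-KG for 80 min at room temperature; remaining NADPH was read by diaphorase/resazurin fluorescence.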
Nrf2 inh – Nrf2 qHTS screen for inhibitors. Potency, µM (titrated, usually from 46 µM), inactives show top-dose activity change, negative = inhibition, most hits filed as inhibitors. 2.1% of 360,000 active. A549 ARE-Fluc reporter, luciferase luminescence, 18-24 h. AID 504444, 2011; further: on the % scale 0 is the no-effect control and ±100 the full control effect; nearly all actives have a fitted effect of over 60% in size
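Reporter: ARE-Fluc in A549. Exposure: 18-24 h, 37 °C, 5% CO2, 5% FBS OPTI-MEM. Readouts: fluorescent cytotoxicity (CellTiter-Fluor), then luminescent Nrf2 signal after BugLite.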
A549 viability – Nrf2 qHTS screen for inhibitors: counterscreen for cytotoxicity | A549 ARE-Fluc cells, CellTiter-Fluor viability, 18-24 h | 0.16% of 390,000 active | Potency, µM (top dose mostly 46 µM), for inactives: top-dose activity change, negative = cytotoxicity, most hits filed as inhibitors | AID 504648, 2011; further: on the % scale 0 is the no-effect control and ±100 the full control effect
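A549 ARE_Fluc cells in 5% FBS OPTI-MEM were exposed to compounds in concentration-response for 18-24 h at 37 deg C. Viability was read by CellTiter-Fluor fluorescence (Ex 405/Em 525) after 30 min, before the luciferase read.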
Nrf2 ARE act – qHTS of Nrf2 Activators. AREc32 ARE-luciferase reporter (MCF7-derived line), luminescence, 24 h. Potency, µM (doses to about 46.1 µM), for inactives: at the highest dose activation, actives largely listed as activators. 0.31% of 410,000 active. AID 624171, 2012; further: % of control where 0% means no effect; nearly all actives have a fitted effect of over 65% in size
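Cells of the AREc32 ARE-luciferase line are plated in OPTI-MEM containing 5% FBS and left overnight at 37 deg C. Compounds are pinned in, incubation continues 24 hr, and firefly luciferase signal is then measured.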
ELG1 repair inh – qHTS screen for small molecules that inhibit ELG1-dependent DNA repair in human embryonic kidney (HEK293T) cells expressing luciferase-tagged ELG1; HEK293T ELG1-luciferase reporter, luminescence, 16 h; DNA damage induced by 5-fluorouridine; Potency, µM (titrated, usually from 46.1 µM), for the others: top-dose activity change, negative = inhibition, actives largely listed as inhibitors; 2.3% of 330,000 active; further: on the % scale 0 is the no-effect control and ±100 the full control effect; nearly all actives have a fitted effect of over 55% in size
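Cells (2,000 per well) received 5-fluorouridine plus test compound or DMSO and were incubated 16 hr at 37 °C, 5% CO2. Luciferase activity was read by luminescence 30 min after ONE-Glo addition; signal suppression marked inhibition of damage-induced ELG1 function.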
* marks the source's active call; other numbers are inactive results; ? = inconclusive; nt = no result shown; [ ] = dose if it differs, or a comment. The call rests on the fitted dose curve; in most records, active means well fitted curve in the direction sought with a large enough effect; inconclusive means small, poorly fitted or top-dose-only effect, or another doubt; inactive means no such curve, though single readings can be large; an effect the other way counts as inactive or inconclusive. Potency means the concentration at half of the fitted maximal effect.

SMILES	IDH1 R132H inh	Nrf2 inh	A549 viability	Nrf2 ARE act	ELG1 repair inh
CCOc1ccc(NC(=O)CN(C)C(=O)c2ccccc2OCCOc2ccccc2)cc1OCC	-5%	?	-9%	0%	12µM*
O=C1c2ccccc2C(=O)c2c1ccc1c(=O)n(C3CCCCC3)[nH]c21	5%	?	-29%	0%	21µM*
CCCCOc1ccc(C(=O)NCC(=O)NC2CCC(C)CC2)cc1 (stereo not drawn)	9%	11%	-1%	0%	?
COc1ccc(CNC(=O)CN2CCC(NC(=O)c3ccccc3C)CC2)cc1	2%	2%	7%	-1%	-2%
COc1ccccc1NS(=O)(=O)c1cccc(NC(=O)c2sc3ccccc3c2Cl)c1	3%	9.2µM*	-23%	0%	?
Oc1cccc(Nc2c3ccccc3nc3ccccc23)c1	-9%	23µM*	?	9%	?
N#Cc1c2ccc(O)cc2n2ccccc12	4%	-2%	?	0%	4.1µM*
Cc1oc(-c2cccc3ccccc23)nc1CN1CCN(c2ncnc3ccccc23)CC1	-12%	18µM*	?	0%	15µM*
Cc1nc(NS(=O)(=O)c2ccccc2)sc1C(=O)NNS(=O)(=O)c1ccccc1	-1%	-1%	0%	0%	11%
COc1ccc(CCN(C)Cc2ccc(C(=O)Nc3ccccc3)cc2)cc1OC	-13%	?	-10%	-1%	7.3µM*
O=C(Nc1nnc(SCc2ccc(F)cc2)s1)C1Cc2ccccc2CN1C(=O)c1ccco1 (stereo not drawn)	-2%	16µM*	?	4%	-5%
CC(Nc1ccccc1N1CCCCC1)C(=O)N1CCc2ccccc21 (stereo not drawn)	-5%	9.2µM*	-9%	0%	?
CCCCNc1ncnc2oc(-c3ccco3)c(-c3ccco3)c12	nt	21µM*	-14%	nt	nt
Cc1cc2c(s1)c1cnn(Cc3ccccc3C)c(=O)c1n2C	nt	-11%	-2%	nt	nt
Cc1cccc(N2CCN(C(=O)c3ccc4nc(-c5ccco5)c(-c5ccco5)nc4c3)CC2C)c1 (stereo not drawn)	4%	21µM*	?	-2%	?
COc1ccccc1CNC(=O)c1ccc(-c2nc(CS(=O)c3ccc(C)cc3)c(C)o2)cc1 (stereo not drawn)	-1%	?	3%	0%	nt
CCN1CCN(c2nc(SC)nc3sc4c(c23)CC(C)(C)OC4)CC1	-2%	12%	-1%	3%	10%
CC(C)Cn1c(N)c(C(=O)CSc2ccccc2)c(=O)n(C)c1=O	2%	?	-2%	2%	23µM*
Cn1nnnc1Sc1ncnc2scc(-c3cccc(S(C)(=O)=O)c3)c12	nt	8.2µM*	?	-2%	?
CN(C(=O)c1cccc(NC(=O)Cc2ccc(NC(=O)C3CCCN(C(=O)CCc4ccccc4)C3)cc2)c1)C1CCC1 (stereo not drawn)	-2%[38.3 µM]	16µM*	-13%	4%	nt
CCOc1ccc(/C=C/c2nc(C#N)c(NC(C)c3ccccc3)o2)cc1 (stereo not drawn)	2%	12%	2%	0%	nt
O=C(N/N=C/c1cccnc1)c1ccc(CN2c3cccc4cccc(c34)S2(=O)=O)cc1	1%	?	6%	3%	23µM*
CCC(C)(C)c1ccc(Oc2ccc(N)cc2)cc1	5%	5.8µM*	-20%	-2%	-2%
COc1cccc(C(=O)Nc2ccc(C(=O)c3ccccc3)cc2)c1	16%	?	-7%	7%	-6%
COC(=O)C1CCc2c(ccc3c2CCCC3)C1=O (stereo not drawn)	-1%	?	2%	2%	nt
SMILES	IDH1 R132H inh	Nrf2 inh	A549 viability	Nrf2 ARE act	ELG1 repair inh
Cc1cccc(Cn2cc(C(=O)Nc3ccc(S(N)(=O)=O)cc3)ccc2=O)c1	-7%	nt	-7%	0%	nt
COc1cc2c(cc1OC)/C(=C/C(=O)c1cccc([N+](=O)[O-])c1)NCC2	5%	13µM*	?	5%	?
CCCCn1nc2cc(C(=O)NCc3cc(C(F)(F)F)cc(C(F)(F)F)c3)ccc2c1OCC	8%	18µM*	-6%	-1%	-15%
O=S(=O)(c1ccc(Br)cc1)c1nnn2c1nc(NCc1cccs1)c1sccc12	-13%	-28%	2%	1%	nt
COc1ccc(-c2c(C(C)=O)c(C)nc3sc4c(=N)n(N)cnc4c23)cc1	2%	-3%	2%	0%	?
Cc1nn(C)c2ncc(C(=O)c3ccccc3O)cc12	4%	-8%	-12%	4%	1%
COc1ccc(-c2nc3sc(CCNC(=O)C(=O)Nc4ccccc4C#N)c(C)n3n2)cc1	-6%	nt	-2%	0%	nt
Cc1ccc(N2CCN(c3ncnc4onc(-c5ccc(F)cc5)c34)CC2)c(C)c1	-3%	-14%	1%	-1%	nt
C/C(=N\OCC(=O)Nc1ccc2c(c1)OCCO2)c1ccc2c(c1)OCCO2	3%	18µM*	-14%	0%	-17%
CN1CCN(c2oc(-c3ccc(OCc4ccc(Cl)cc4)cc3)nc2C#N)CC1	nt	?	0%	nt	nt
O=C(c1ccc2c(=O)n(CC3CCCO3)c(=S)[nH]c2c1)N1CCN(C(=O)c2ccco2)CC1 (stereo not drawn)	nt	-1%	9%	nt	nt
CCC(=O)N(CC)C1=C(O)c2ccccc2C(=O)C1=O	10%	-11%	-2%	4%	-1%
CC(C)S(=O)(=O)c1oc(-c2cccs2)nc1S(=O)(=O)c1ccc(F)cc1	36%	18µM*	?	-6%	nt
COc1ccc(CCNC(=O)Cn2cc(S(=O)(=O)Cc3cccc(Cl)c3)c3ccccc32)cc1OC	9%	21µM*	?	1%	nt
Cc1cc(C)n2nc(-c3ccc(Cl)cc3)cc2n1	2%	?	8%	14µM*	?
CC1C(=O)NN=C1C(=O)N/N=C\C(Br)=C\c1ccccc1 (stereo not drawn)	-3%	?	-2%	11µM*	?
Cc1n[nH]c(C)c1CCc1nc2c3ccccc3nc(SCC(=O)Nc3ccccc3F)n2n1	5%	?	?	0%	?
O=C(CSc1nnc(-c2ccccc2Br)n1-c1ccccc1)c1ccc(F)cc1	-15%	18µM*	?	5%	nt
Cc1ccc(NC(CC(=O)c2ccccc2)c2ccc(F)cc2)cc1 (stereo not drawn)	10%	?	5%	19%	?
CCc1cc(C(=O)NC2CCCc3c2cnn3-c2ccc(F)cc2F)no1 (stereo not drawn)	5%	nt	nt	0%	nt
